The entries come from a sample that favours hits as a whole.
CHX counter = affects cycloheximide protein synthesis inhibition readout, counter-screen; cell reporter, cycloheximide protein synthesis inhibition counterscreen; max response, %; 12% of 300,000 active; AID 2314; in the data active means max response mostly above about 13%, no sharp cut-off; inactive means mostly below about 14%; further: read at 38.3 µM for the half of the compounds with a filed dose
AMA1-RON2 inh = AMA1-RON2 (P. falciparum) interaction inhibition; AlphaScreen AMA1-biotinylated RON2 peptide binding; Potency, µM (series often up to 58.2 µM), usual class: inhibitors; 0.2% of 360,000 active; AID 720542; active means well fitted inhibition curve with a large enough effect; inconclusive means small, poorly fitted or top-dose-only effect; inactive means no such curve, though single readings can be large or run the other way; further: nearly all actives have a fitted effect of over 45% in size
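AMA1 (3D7) with his tag at 25 nM final met compounds first, then biotinylated RON2 peptide at 25 nM; detection used donor plus acceptor beads, 10 µg/mL apiece, read by AlphaScreen after 30 min at room temperature.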
Lassa entry inh = Lassa virus entry inhibition. Lassa virus pseudotype entry inhibition, cell reporter. 1.2% of 300,000 active. Potency, µM (series often up to 37.9 µM), hits mostly inhibitors; calls by dose curve; tested in HEK293 cells; further: nearly all actives have a fitted effect of over 50% in size
Shiga inhibitor = blocks Shiga toxin action in Vero cells | Vero cells, Shiga toxin protein synthesis inhibition reporter | 9.2% of 290,000 active | AID 2315 | inhibition, % at 38.7 µM; in the data active means inhibition mostly above about 28%, no sharp cut-off; inactive means mostly below about 43%
MARV entry inh = blocks Marburg virus binding to or entry into cells. Marburg virus pseudotyped entry inhibition, cell reporter. Potency, µM (series often up to 37.8 µM), actives largely listed as inhibitors. 1.8% of 300,000 active. AID 540276; calls by dose curve; tested in HEK293 cells
Each line names hits and unclear results; the compound was inactive in the other large screens; ! = repeats disagree.

CC(C)Cc1nnc(NC(=O)c2ccc([N+](=O)[O-])cc2)s1	CHX counter 17
Cn1cc([N+](=O)[O-])c(C(=O)Nc2ccc(Br)cn2)n1	CHX counter 25, Shiga inhibitor 52
N#CC1CC(c2ccccc2)Nc2cc(Cl)ccc2N1 (centres undefined)	CHX counter 37, Shiga inhibitor 69 (no result: Lassa entry inh, MARV entry inh)
COc1ccc(NC(=S)N2CCC(c3ccc(C)cc3)C2)cc1 (centres undefined)	CHX counter 14, MARV entry inh inconclusive
COc1ccc(/C(N)=N/OC(=O)c2ccc(C)c([N+](=O)[O-])c2)cc1OC	none
Cc1ccnc(SCc2nc3ccccc3s2)n1	CHX counter 32, Lassa entry inh inconclusive, Shiga inhibitor 62, MARV entry inh inconclusive
COCCNC(=S)Nc1ccc2nsnc2c1	CHX counter 16.4
O=c1nc(/C=C/c2ccc(O)c(O)c2)oc2ccccc12	CHX counter 25, AMA1-RON2 inh inconclusive, MARV entry inh inconclusive
Cc1cc(C)cc(N(CCC#N)C(=O)COC(=O)c2nc3nc(C)cc(C)n3n2)c1	MARV entry inh inconclusive (no result: CHX counter, Shiga inhibitor)
CCOc1ccc(-c2nonc2NC(=O)c2ccccc2C)cc1	none (no result: CHX counter, AMA1-RON2 inh, Shiga inhibitor)
Cc1nc(-c2ccccc2)cn(O)c1=O	none (no result: Lassa entry inh, MARV entry inh)
CC(C)C(=O)Nc1ccc(C(=O)NCc2cccnc2)cc1	none
Cc1cc2occ(CC(=O)N(CC(C)C)c3c(N)n(Cc4ccccc4)c(=O)[nH]c3=O)c2cc1C	none (no result: CHX counter, Shiga inhibitor)
S=C1N(c2ccccc2)C(c2ccccc2)N2CCCN12 (centres undefined)	Lassa entry inh 18µM
C#CCOCCOCCOCCNc1nc(N2CCN(C(=O)C([C@@H](C)CC)n3cc(C(N)COC(=O)C(F)(F)F)nn3)CC2)nc(N2CCN(C(=O)C([C@@H](C)CC)n3cc(C(N)CC(C)C)nn3)CC2)n1 (some centres undefined)	none (no result: CHX counter, Lassa entry inh, Shiga inhibitor, MARV entry inh)
O=C(NCCS(=O)(=O)N1CCN(c2ccccc2)CC1)C1CCCC1	none (no result: CHX counter, Shiga inhibitor)
CCCOc1c(OC)cccc1C1CC(=O)Nc2cc3c(cc21)OCO3 (centres undefined)	Lassa entry inh 7.08µM, MARV entry inh inconclusive
CC1Cc2ccccc2N1C(=O)COC(=O)c1ccc([N+](=O)[O-])o1 (centres undefined)	none (no result: CHX counter, Shiga inhibitor)
Cc1ccc(CS(=O)Cc2ccc(C(=O)NC3CCCCC3)o2)cc1 (centres undefined)	none
CCC(C)(C)n1nnnc1C(C(C)C)N(Cc1cccnc1)Cc1ccco1 (centres undefined)	MARV entry inh inconclusive
Cc1ccc(-n2c(C)cc(-c3csc(N)n3)c2C)cc1	none
COC(=O)c1cnc(Oc2ccc(NC(=O)NC(=O)c3c(F)cccc3F)cc2)cc1C(F)(F)F	none
O=C1Nc2ccccc2SC1c1ccccc1 (centres undefined)	none (no result: Lassa entry inh, MARV entry inh)
COc1ccc(NC(=O)c2ccccc2SC)c(OC)c1	none
N#Cc1ccccc1/C=C/C(=O)N1CCOCC1	none
c1ccc2sc(SCc3ccc(-c4nnco4)cc3)nc2c1	CHX counter 38, Lassa entry inh 11µM, Shiga inhibitor 73, MARV entry inh inconclusive
CC(C)(C)OC(=O)N[C@@H](Cc1ccccc1)c1nnc(S(=O)(=O)Cc2cccc(F)c2)o1	CHX counter 21, Lassa entry inh inconclusive, MARV entry inh inconclusive
CC(C)CN1C(=O)c2ccc(C(=O)Nc3ccc(OCC(=O)O)cc3)cc2C1=O	none
Cc1cc(C(=O)NCCCn2ccnc2)sc1-c1ccccc1	MARV entry inh inconclusive
NC(=O)Cn1c(=O)n(Cc2ccccc2)c(=O)c2cccnc21	none (no result: Lassa entry inh, MARV entry inh)
CC(C)N1C(=O)/C(=C/C=C/c2ccco2)C(=O)N(Cc2ccco2)C1=O	AMA1-RON2 inh inconclusive, Lassa entry inh inconclusive, MARV entry inh 4µM
COc1cc(OC)c2c(-c3cccc(-c4ccc(N(C)C)cc4)c3)cc(=O)oc2c1	CHX counter 37, AMA1-RON2 inh inconclusive, Shiga inhibitor active (no result: Lassa entry inh, MARV entry inh)
O=C(COc1ccc2ccccc2c1)N1CCNCC1	CHX counter 12, Lassa entry inh inconclusive, Shiga inhibitor 52
O=C(O)C12C3CCC(O3)C1(C(=O)O)C1CCC2O1 (centres undefined)	none (no result: CHX counter, Shiga inhibitor)
Cc1ccc(Cl)cc1NC(=O)c1cc(NC(=O)C2CCCCC2C(=O)O)ccc1N1CCOCC1 (centres undefined)	Lassa entry inh 10µM
COc1ccc(-c2nc(CN3CCC(C(=O)N4CCOCC4)CC3)c(C)o2)cc1C	none (no result: Lassa entry inh, MARV entry inh)
CCOc1ccc(C2Sc3ccccc3NC3=C2C(=O)OC3)cc1 (centres undefined)	CHX counter 23
Cc1ccccc1CC(=O)Nc1ccc(C(=O)N2CCCC2)cc1	CHX counter 25 (no result: Lassa entry inh, MARV entry inh)
Cc1[nH]nc(Nc2ccc(C(C)C)cc2)c1[N+](=O)[O-]	CHX counter 57, Lassa entry inh inconclusive, Shiga inhibitor 55, MARV entry inh inconclusive
COc1cccc(NC(=O)Cn2c(=O)n(Cc3ccc4c(c3)OCO4)c(=O)c3oc4ccccc4c32)c1	none (no result: CHX counter, AMA1-RON2 inh, Shiga inhibitor, MARV entry inh)
COC(=O)Nc1nnc(-c2ccco2)s1	CHX counter 11.7
Cc1ccc(CN(c2ccc(C(=O)Nc3ccc4c(c3)OCO4)cc2)S(C)(=O)=O)cc1	none
CCc1cccc2cc(C(O)CNC(C)(C)C)oc12 (centres undefined)	none (no result: AMA1-RON2 inh, Lassa entry inh, MARV entry inh)
Cc1ccc(-c2nc(C#N)c(NCc3ccco3)o2)cc1	CHX counter 54, Shiga inhibitor 89
O=C(CCCOc1ccccc1)N1CCN(c2ccccn2)CC1	CHX counter 27, Lassa entry inh inconclusive, Shiga inhibitor 115, MARV entry inh inconclusive
Cc1noc(C)c1NC(=O)N1C[C@H](O)COC[C@H]2O[C@@H](CC(=O)NCC3CCCCC3)CC[C@@H]21	none (no result: CHX counter, Lassa entry inh, Shiga inhibitor, MARV entry inh)
COc1ccc(NC(=O)c2c(Cl)nc3ccccn23)cc1	CHX counter 32, Lassa entry inh inconclusive, Shiga inhibitor 74
Cc1cc(Cl)cc(C)c1OCCn1ccnc1	Lassa entry inh 3.5µM, MARV entry inh 1.3µM
O=C(Cc1cccs1)NCc1cn2ccccc2n1	none (no result: Lassa entry inh, MARV entry inh)
Cc1nn(-c2ccccc2)c(C)c1CCC(=O)O	CHX counter 42, Lassa entry inh inconclusive, Shiga inhibitor 90, MARV entry inh inconclusive
CC(=O)NCc1ccc(-c2csc(-c3cccs3)n2)cc1	CHX counter 21, Shiga inhibitor 86, MARV entry inh inconclusive
CC(OC(=O)CNC(=O)c1ccc(Cl)cc1)C(=O)NC1CCCCC1C (centres undefined)	none (no result: CHX counter, Shiga inhibitor)
COc1ccc(NC(=O)CSc2ccccc2)cn1	CHX counter 27, Lassa entry inh inconclusive, Shiga inhibitor 49, MARV entry inh inconclusive
CCCNC(=O)CN1C(=O)c2ccccc2Sc2ncccc21	Lassa entry inh inconclusive
CN(C)S(=O)(=O)N1CCN(c2ccnc3cc(Cl)ccc23)CC1	none (no result: Lassa entry inh, MARV entry inh)
CCOC(=O)C1C(=O)C=C(c2ccc([N+](=O)[O-])cc2)CC1c1ccccc1 (centres undefined)	Lassa entry inh inconclusive, MARV entry inh inconclusive
Cc1cccc(OCc2nc3ccccc3c(=O)n2N)c1	CHX counter 47, Lassa entry inh inconclusive, MARV entry inh inconclusive
CCOC(=O)CC(NC(=O)c1cccc2c1C(=O)N(Cc1cccnc1)C2)c1ccc(OCC)c(OC)c1 (centres undefined)	none
CCCCNC(=S)Nc1ccc(Cl)cc1	Shiga inhibitor 45.2

Compound activity deposited in PubChem by National Center for Advancing Translational Sciences (NCATS).
